Experimental data as given in PubChem BioAssay (NCATS).
Values joined by “and” are separate entries in the source; they are usually repeats but may differ in a detail not shown here. Identical values can stand only once. Records with an inconclusive call do not appear. Active and inactive are the calls of the source. Unless noted, calls come from the whole dose curve; as a rule, active = well fitted curve in the direction sought with a large enough effect; inconclusive = small, poorly fitted or top-dose-only effect, or another doubt; inactive = no such curve, though single readings can be large; an effect the other way counts as inactive or inconclusive.

Experiments:
[1] = Cell Viability - BJ (AID 421; calls by dose curve;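 note: potency is the fitted concentration of half-maximal effect; cells exposed to compound for 40 hours at 37 °C before readout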); conditions: BJ fibroblast viability, qHTS
Method in brief: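 Luminescent ATP signal (CellTiter-Glo, 20 min at room temperature) served as the read-out of viable BJ cells after 40 hours of compound treatment. Responses were scaled between DMSO and 100 uM tamoxifen, and AC50 values were obtained by Hill modeling.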

[2] = Cell Viability - Jurkat (AID 426;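 active = dose-dependent loss of cell ATP signal giving a full or clear fitted curve, ranked by lower potency value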;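 note: potency is the fitted concentration of half-maximal effect; cells exposed to compound for 40 hours at 37 °C before ATP read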); conditions: qHTS
Method in brief: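 Seed 5000 Jurkat E6-1 cells/well; add compound; incubate 40 hr at 37 °C; add CellTiter-Glo; wait 20 min at room temperature; read luminescence. Fit concentration-response with Hill equation for AC50.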

[3] = Cell Viability - Hek293 (AID 427;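 active = compounds whose dose-response curve shows a full or clear partial loss of cell viability, called from curve shape rather than a numeric limit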;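 note: potency is the fitted concentration of half-maximal effect; cells exposed to compound for 40 hours at 37 °C before reading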); conditions: qHTS
Method in brief: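 Luminescent ATP read-out (CellTiter-Glo, 20 min RT) after 40 hr compound exposure at 37 °C in complete medium. Signal normalized to DMSO (basal) and 100 uM tamoxifen (100% inhibition); concentration-response fitted with the standard Hill equation to give AC50.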

[4] = Cell Viability - HepG2 (AID 433; calls by dose curve;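 note: potency is the fitted concentration of half-maximal effect; potency for ATP loss meaning cytotoxicity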); conditions: qHTS
Method in brief: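 Cytotoxicity read as ATP loss (CellTiter-Glo luminescence) after 40 hr compound exposure of HepG2, 1500 cells/well, 37 °C. AC50 by Hill equation; 0% set by DMSO, 100% inhibition by 100 uM tamoxifen.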

[5] = Cell Viability - MRC5 (AID 434; calls by dose curve;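 note: potency is the fitted concentration of half-maximal effect; cells exposed to compound for 40 hours at 37 °C; potency reflects cytotoxicity seen as loss of intracellular ATP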); conditions: MRC5 lung fibroblast viability, qHTS
Method in brief: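 MRC5 normal human lung fibroblasts (1500/well) were treated with compounds for 40 hr at 37 °C in complete medium, and viable cells were measured as intracellular ATP by CellTiter-Glo luminescence. AC50 came from Hill fits, normalized to DMSO and 100 uM tamoxifen.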

[6] = Cell Viability - Mesenchymal (AID 546); conditions: mesenchymal cells viability, qHTS; series mostly up to 91.7 µM;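 note: cells exposed to compound for 40 hours before reading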
Method in brief: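 Normal human renal glomerulus-derived kidney mesenchymal cells, 1000 per well in complete medium, were treated with compounds for 40 hr at 37 °C. Viability was read as intracellular ATP by CellTiter-Glo luminescence; AC50 values came from Hill-equation fits of qHTS concentration-response data.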

[7] = Cellular Toxicity (caspase-3) HepG2 (AID 654); conditions: HepG2 caspase-3 activation, luminescence, 0% = DMSO only, 100% = tamoxifen; series mostly up to 92.2 µM;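 note: cells exposed to compound for 16 hours before reading; 0% = DMSO alone and 100% = caspase signal from 100 µM tamoxifen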
Method in brief: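 qHTS, HepG2, 1500 cells/well, complete medium; cpd 16 h 37 °C; Caspase-Glo 3/7, 20 min RT; lum. Norm: DMSO vs 100 uM tamoxifen; AC50 Hill fit.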

[8] = Cellular Toxicity (caspase-3) HUV-EC-C (AID 656); conditions: HUV-EC-C cells, caspase-3 activation (apoptosis), vehicle = 0, 100 µM tamoxifen = 100%; series mostly up to 92.2 µM
Method in brief: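 Luminescent Caspase-Glo 3/7 readout after 16 h, 37 °C compound exposure of HUV-EC-C endothelial cells, 1000 per well, complete medium. AC50 derived by Hill fitting, with DMSO as baseline and 100 uM tamoxifen as full activation.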

[9] = Cellular Toxicity (caspase-3) BJ (AID 658); conditions: BJ fibroblasts, luminescence, normalized: DMSO 0%, staurosporine 100%; series mostly up to 91.7 µM;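 note: cells exposed to compound for 16 hours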
Method in brief: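 Luminescent aminoluciferin-substrate cleavage reports caspase 3/7 activity in normal human BJ fibroblasts after 16 hr compound exposure at 37 °C. Normalized to DMSO (basal) and 10 uM staurosporine (100%); AC50 from Hill fit of concentration-response.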

[10] = Cellular Toxicity (caspase-3) MRC-5 (AID 659); conditions: MRC-5 cells, luminescence, normalized: DMSO 0%, 10 µM staurosporine 100%; series mostly up to 91.7 µM
Method in brief: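 Luminescence from caspase-cleaved aminoluciferin substrate (Caspase-Glo 3/7, 1 hr RT) reports caspase 3/7 activity in MRC-5 lung fibroblasts after 16 hr compound exposure. Normalized to DMSO basal and 10 uM staurosporine as 100%; AC50 from Hill fits.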

[11] = Cellular Toxicity (caspase-3) SK-N-SH (AID 661); conditions: SK-N-SH caspase-3 activation, qHTS; series mostly up to 91.7 µM;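 note: cells exposed to compound for 16 hours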
Method in brief: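 Caspase 3/7 activation is measured as a luminescence increase from aminoluciferin released by substrate cleavage in SK-N-SH cells after 16 hr compound treatment; values are AC50 from concentration-response curves.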

[12] = Cellular Toxicity (caspase-3) Hek293 (AID 664); conditions: HEK293 caspase-3 activation, DMSO = 0%, 100 µM tamoxifen = 100%; at 92.2 µM (top of the series);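 note: cells exposed to compound for 16 h at 37 °C before readout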
Method in brief: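 Activation of caspase-3/7 is measured as increased luminescence from cleaved peptide-aminoluciferin substrate in HEK293 cells treated 16 hours at 37 °C. AC50 values come from Hill-equation fits of concentration-response data.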

[13] = MultiTox-Fluor Cytotoxicity Assay - LYMP1-001 - Dead Cells (AID 946); conditions: LYMP1-001 lymphoblastoid cells, dead-cell protease fluorescence; series mostly up to 92.2 µM;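 note: 0% = DMSO and 100% = tetraoctylammonium bromide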
Method in brief: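 AC50 from Hill fit of concentration-response; data normalized to DMSO (basal) and 15 uM tetraoctylammonium bromide (100%). LYMP1-001 lymphoblastoid cells, 2500/well, 16 hr compound at 37 C; dead-cell protease fluorescence, Ex/Em 485/520.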

[14] = Cell Viability - LYMP1-002 - Assay at 16 hr (AID 948); conditions: LYMP1-002 lymphoblastoid cell viability; series mostly up to 92.2 µM;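 note: 0% = DMSO alone and full effect = 92 µM tetraoctylammonium bromide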
Method in brief: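 ATP luminescence (CellTiter-Glo) was measured after 16 hr compound exposure at 37 C of 2500 lymphoblastoid LYMP1-002 cells per well. Concentration-response curves were fitted with the Hill equation to give AC50.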

[15] = MultiTox-Fluor Cytotoxicity Assay - LYMP1-002 - Live Cells (AID 955); conditions: LYMP1-002 lymphoblastoid live-cell protease fluorescence viability; series mostly up to 46.1 µM;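 note: cells exposed to compound for 16 hours; % is set by controls: 0 for no effect and ±100 for the full control effect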
Method in brief: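 Cytotoxicity in the human lymphoblastoid line LYMP1-002 is measured as loss of live-cell protease activity after 16 h treatment in complete culture medium. AC50 is derived from Hill-equation fits of qHTS concentration-response data.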

[16] = MultiTox-Fluor Cytotoxicity Assay - LYMP1-003 - Dead Cells (AID 961); conditions: LYMP1-003 lymphoblastoid cells, dead-cell protease fluorescence; series mostly up to 92.2 µM;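 note: 0% = DMSO and 100% = tetraoctylammonium bromide; nearly all actives have a fitted effect of over 70% in size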
Method in brief: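 Human lymphoblastoid LYMP1-003 cells (2500/well) were treated with compounds for 16 hr at 37 C in complete medium. Dead-cell protease release was read by bis-AAF-R110 fluorescence (Ex/Em 485/520). AC50 came from Hill fits, normalized to DMSO and 15 uM tetraoctylammonium bromide.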

[17] = Cell Viability - LYMP2-016 (AID 984); conditions: LYMP2-016 lymphoblastoid cell viability, qHTS; series mostly up to 92.2 µM;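 note: cells exposed to compound for 24 hours at 37 °C; % is set by controls: 0 for no effect and ±100 for the full control effect; nearly all actives have a fitted effect of over 55% in size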
Method in brief: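 Cytotoxicity was scored by luminescent ATP content (CellTiter-Glo) after 24 h compound exposure at 37 C of a human lymphoblastoid line at 2500 cells/well. Concentration-response data were fitted to the Hill equation for AC50.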

[18] = Cell Viability - LYMP2-026 (AID 989); conditions: LYMP2-026 lymphoblastoid cell viability, qHTS; series mostly up to 92.2 µM; note: % is set by controls: 0 for no effect and ±100 for the full control effect; nearly all actives have a fitted effect of over 50% in size
Method in brief: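 Concentration-dependent loss of intracellular ATP in human lymphoblastoid cells after 24 hr at 37 C, quantified by luciferase luminescence. AC50 derived from standard Hill equation.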

[19] = qHTS Assay for Identification of Small Molecule Inducers of Hypoxia Response (AID 2120; active = well fitted curve in the direction sought with a large enough effect in the signal ratio, with a control signal flat, not every such curve was filed as active; the % refers to the signal ratio; note: 0% is about no effect); conditions: hypoxia response reporter cells, beta-lactamase ratio readout; series mostly up to 104 µM
Method in brief: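 Induction of beta-lactamase reporter activity was measured in CellSensor HRE-bla ME-180 cells after 17 h compound treatment at 37 degrees C, using CCF4 substrate and the 460nm/530nm emission ratio to derive AC50 values.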

[20] = target: Peroxisome proliferator-activated receptor alpha (Homo sapiens) (UniProt Q07869); assay: qHTS assay for small molecule agonists of the peroxisome proliferator-activated receptor alpha (PPARalpha) signaling pathway (AID 651778); conditions: PathHunter PPARalpha complementation, chemiluminescence, 6 h; stronger effect = higher value; note: % of control where 0% means no effect
Peroxisome proliferator-activated receptor alpha (Homo sapiens), sequence (Q07869 whole entry, looked up): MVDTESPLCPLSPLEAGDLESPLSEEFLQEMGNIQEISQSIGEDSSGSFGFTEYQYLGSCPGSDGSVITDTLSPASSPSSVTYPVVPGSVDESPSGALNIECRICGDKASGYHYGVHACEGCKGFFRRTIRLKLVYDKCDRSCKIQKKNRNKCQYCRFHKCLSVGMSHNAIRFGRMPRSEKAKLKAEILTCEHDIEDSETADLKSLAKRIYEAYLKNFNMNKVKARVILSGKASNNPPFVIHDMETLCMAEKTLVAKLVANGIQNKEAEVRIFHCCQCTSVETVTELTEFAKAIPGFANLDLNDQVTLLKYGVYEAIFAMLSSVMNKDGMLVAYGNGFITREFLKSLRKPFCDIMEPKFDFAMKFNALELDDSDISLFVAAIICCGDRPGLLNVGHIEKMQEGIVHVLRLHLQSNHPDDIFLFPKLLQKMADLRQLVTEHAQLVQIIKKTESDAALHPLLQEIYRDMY
Method in brief: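 Cells plated at 2,000/well and held overnight at 37 C, 5% CO2, then compound added by pin tool for 6 hr; after PathHunter detection reagent and 60 min at room temperature, chemiluminescence from enzyme complementation was read.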

Cc1ccc(N)c(C)c1
inactive: Potency [1] > 92 µM | Potency [2] > 92 µM | Potency [3] > 92 µM | Potency [4] > 92 µM | Potency [5] > 92 µM | Potency [6] | outcome [7] | outcome [8] | outcome [9] | outcome [10] | Potency [11] | caspase-3 activation [12] 1.54% | outcome [13] | outcome [14] | outcome [15] | Potency [16] | Potency [17] | Potency [18] | Potency [19] | max response [20] -4.17%

Nc1cccc(Cl)c1
inactive: Potency [1] > 92 µM | Potency [2] > 92 µM | Potency [3] > 92 µM | Potency [4] > 92 µM | Potency [5] > 92 µM | Potency [6] | outcome [7] | outcome [8] | outcome [9] | outcome [10] | Potency [11] | caspase-3 activation [12] 5.51% | outcome [13] | outcome [14] | outcome [15] | Potency [16] | Potency [17] | Potency [18] | Potency [19] | max response [20] 0.632%

CCCCOC(=O)c1ccccc1N
inactive: Potency [1] > 92 µM | Potency [2] > 92 µM | Potency [3] > 92 µM | Potency [4] > 92 µM | Potency [5] > 92 µM | Potency [6] | outcome [7] | outcome [8] | outcome [9] | outcome [10] | Potency [11] | caspase-3 activation [12] 0.422% | outcome [13] | outcome [14] | outcome [15] | Potency [16] | Potency [17] | Potency [18] | Potency [19] | max response [20] -4.62%

Clc1ccc(C(Cl)(Cl)Cl)cc1Cl
inactive: Potency [1] > 92 µM | Potency [2] > 92 µM | Potency [3] > 92 µM | Potency [4] > 92 µM | Potency [5] > 92 µM | Potency [6] | outcome [7] | outcome [8] | outcome [9] | outcome [10] | Potency [11] | caspase-3 activation [12] 1.11% | outcome [13] | outcome [14] | outcome [15] | Potency [16] | Potency [17] | Potency [18] | Potency [19] | max response [20] 1.82%

Cc1ccc(N=C=O)cc1N=C=O
inactive: Potency [1] > 92 µM | Potency [2] > 92 µM | Potency [3] > 92 µM | Potency [4] > 92 µM | Potency [5] > 92 µM | Potency [6] | outcome [7] | outcome [8] | outcome [9] | outcome [10] | Potency [11] | caspase-3 activation [12] 2% | outcome [13] | outcome [14] | outcome [15] | Potency [16] | Potency [17] | Potency [18] | Potency [19] | max response [20] -6.43% and 0.39%

ClCCOCOCCCl
inactive: Potency [1] > 92 µM | Potency [2] > 92 µM | Potency [3] > 92 µM | Potency [4] > 92 µM | Potency [5] > 92 µM | Potency [6] | outcome [7] | outcome [8] | outcome [9] | outcome [10] | Potency [11] | caspase-3 activation [12] -1.31% | outcome [13] | outcome [14] | outcome [15] | Potency [16] | Potency [17] | Potency [18] | Potency [19] | max response [20] -0.0658%

ClCc1ccccc1
inactive: Potency [1] > 92 µM | Potency [2] > 92 µM | Potency [3] > 92 µM | Potency [4] > 92 µM | Potency [5] > 92 µM | Potency [6] | outcome [7] | outcome [8] | outcome [9] | outcome [10] | Potency [11] | caspase-3 activation [12] 1.06% | outcome [13] | outcome [14] | outcome [15] | Potency [16] | Potency [17] | Potency [18] | Potency [19] | max response [20] 3.28%

C=CC(=O)OCC(C)C
inactive: Potency [1] > 92 µM | Potency [2] > 92 µM | Potency [3] > 92 µM | Potency [4] > 92 µM | Potency [5] > 92 µM | Potency [6] | outcome [7] | outcome [8] | outcome [9] | outcome [10] | Potency [11] | caspase-3 activation [12] -0.317% | outcome [13] | outcome [14] | outcome [15] | Potency [16] | Potency [17] | Potency [18] | Potency [19] | max response [20] 3.76%

Clc1cccc(Cl)c1
inactive: Potency [1] > 92 µM | Potency [2] > 92 µM | Potency [3] > 92 µM | Potency [4] > 92 µM | Potency [5] > 92 µM | Potency [6] | outcome [7] | outcome [8] | outcome [9] | outcome [10] | Potency [11] | caspase-3 activation [12] 1.04% | outcome [13] | outcome [14] | outcome [15] | Potency [16] | Potency [17] | Potency [18] | Potency [19] | max response [20] -0.108%

S=c1[nH]c2ccccc2[nH]1
inactive: Potency [1] > 92 µM | Potency [2] > 92 µM | Potency [3] > 92 µM | Potency [4] > 92 µM | Potency [5] > 92 µM | Potency [6] | outcome [7] | outcome [8] | outcome [9] | outcome [10] | Potency [11] | caspase-3 activation [12] 0.513% | outcome [13] | outcome [14] | outcome [15] | Potency [16] | Potency [17] | Potency [18] | Potency [19] | max response [20] -5.62%

CC(C)(Cl)[N+](=O)[O-]
inactive: Potency [1] > 92 µM | Potency [2] > 92 µM | Potency [3] > 92 µM | Potency [4] > 92 µM | Potency [5] > 92 µM | Potency [6] | outcome [7] | outcome [8] | outcome [9] | outcome [10] | Potency [11] | caspase-3 activation [12] -0.194% | outcome [13] | outcome [14] | outcome [15] | Potency [16] | Potency [17] | Potency [18] | Potency [19] | max response [20] -3.23%
